This is an account of results in ChEMBL document CHEMBL4513216, “Probing the Open Global Health Chemical Diversity Library for Multistage-Active Starting Points for Next-Generation Antimalarials” (ACS Infect Dis, 2020).

Structures are written as SMILES. In all, about 65,000 compounds went through this assay and about 2,100 (3.2%) showed an effect of 50% or more. The median lay at about -52%. The full list was thinned out, with strong results kept by preference.

The test relates to Plasmodium falciparum. Briefly: Screen against P. falciparum Asexual Blood Stage (ABS), at 5uM. The format is functional, Dd2. The settings on record: tested at 5 uM.
With `CCOCC(=O)NCC1CCN(Cc2ccsc2)CC1`, the INHIBITION is -90.6%.

For `CCN(CC)c1nc2ccsc2c(=O)n1CCC(=O)NCc1ccco1`, the INHIBITION is reported as -83%.

As to `CCc1ccc2nc(C)cc(C(=O)N[C@@H]3CCCNC3)c2c1`, the INHIBITION came to 64.5%. The same measure for `Cc1cc(C(=O)N2CCCC(N3CCNC3=O)C2)nn1C(C)(C)C` (stereo not drawn): -37.9%; for `CCc1nnc2n1CCN(Cc1ccc3c(c1)OCCO3)C2`: -83%; for `CCOc1ccc(NC(=O)NCCS(=O)(=O)CC)cc1C`: 4.65%. In the case of `Clc1ccc(C2(NCc3noc(C4CC4)n3)CCCC2)cc1`, the INHIBITION was found to be 68.5%. Next, `CN(CCc1ccncc1)CCc1nccs1`: -102%; `Cc1ccc2c(c1)CN(C(=O)c1ccncc1)C(CN(C)C)CO2` (stereo not drawn): 13%; `O=C1OCCN1Cc1ncnn1Cc1c(F)cccc1Cl`: -76.9%.

In the case of `CN(C)CC1CSCCCN1C(=O)c1ccc(C(C)(C)C)cc1` (stereo not drawn), the INHIBITION was 2.97%. Consider `Cc1cc(-c2nccs2)nc(C2CCN(Cc3cccs3)CC2)n1`, for which the INHIBITION is given as 16.1%. Regarding `COc1cccc(CN2CCC3(CC2)CCN(c2ncccn2)C3)c1`, the INHIBITION amounted to 0.0663%. As for `Cc1ccc(C(=O)N2CCC(Oc3ccc(C)c(C)c3)CC2)c(=O)[nH]1`, the INHIBITION was -19.9%.

With `c1ccc(CN2CCc3c(COCc4ccncc4)cncc3C2)nc1`, the INHIBITION is given as -14.6%. As to `O=C(c1ncoc1C1CC1)N1CCN(CCOc2ccccc2)CC1`, the INHIBITION is listed as -35.9%. `CN1[C@H](Cn2cncn2)C[C@@H]2CN(Cc3ccsc3)CC[C@@H]21`: the INHIBITION is reported as 38.2%. The same measure for `Cc1nc2c(c(NC3CC3)n1)CCN(C(=O)CCO)CC2`: -79.7%; for `CC(C)(C)OC(=O)NC1CCCN(Cc2cccc(O)c2)C1` (stereo not drawn): 51.7%; for `O=C(c1ccsc1)N1C[C@@H]2CCN(c3cccnc3)C[C@@H]2C1`: -7.89%. As to `CC(C)n1c(C2CCCN(CC(N)=O)C2)nc2ccccc21` (stereo not drawn), the INHIBITION is -23.5%. Turning to `CC1Cc2cc(-c3cncn3CC(=O)NC(C)(C)C)ccc2N1C` (stereo not drawn), the INHIBITION turned out to be 54.2%. On to `CCN1CCc2nc(N3CCOCC3)nc(NC(C)C)c2C1`, for which the INHIBITION is on record as 16.7%. As to `Cc1cnn(CC2CCCN2Cc2nccn2CC(F)(F)F)c1` (stereo not drawn), the INHIBITION is -0.234%. The same measure for `O=C(O)CC(NC(=O)c1ccccc1OC(F)F)c1cccs1` (stereo not drawn): -127%; for `CN(Cc1ccccn1)C1CCCN(Cc2noc(C3CC3)n2)C1` (stereo not drawn): -128%. Next, `CCCc1nc2c(c(C)c(C)n2Cc2ccncc2)c(N)c1CC`: 60.3%; `COc1ccc(CC2CN(C3CCSCC3)CCO2)cc1` (stereo not drawn): -96.7%; `Cc1ccc(NC2CCN(C(=O)c3ccc(Cl)o3)CC2)nn1`: -6.11%. Consider `Cc1cnc(CNC2CCc3nc(C(C)C)nn3C2)cn1` (stereo not drawn), for which the INHIBITION is recorded as -20.3%.

As to `Cc1cnn(CCNCCCOc2ccccc2)c1`, the INHIBITION is listed as -13.6%. For `CC(C)CN1CCC(NC(=O)c2ccc(F)cc2I)CC1`, the INHIBITION worked out at 23.2%. The same measure for `c1cc(CNCC2CNc3ccnn3C2)cc(OC2CCCC2)n1` (stereo not drawn): -58.6%; for `Cc1cc(C)c2cc(CNCc3ccccc3)c3nn(C)c(=O)n3c2c1`: 65.4%; for `COC(=O)c1cccn1C1CCN(Cc2ccccc2)CC1`: -122%. Next, `CN(C)CCCNC(=O)c1cnc(Cc2ccc(F)cc2)s1`: 27.4%; `N#Cc1ccc(CNCCc2cc(F)cc3c2OCOC3)cc1`: -105%; `COc1ccc(C(CNC(=O)c2c(C)noc2C)N(C)C)cc1` (stereo not drawn): -125%. Consider `COc1ccc(CN2CCCC3(CCN(c4ccsc4)C3=O)C2)cc1` (stereo not drawn), for which the INHIBITION was 62.3%. Next, `Brc1cccnc1OC1CCNCC1`: 35.5%.

Take `CC(=O)c1cc(CN2C[C@@H](NS(=O)(=O)N(C)C)[C@H](C(C)C)C2)cs1`: the INHIBITION is reported as 32.8%. The same measure for `COCc1nc(N(C)C)ncc1C(=O)OC`: -29.3%; for `CN(C)Cc1cc(C2CCCN(S(=O)(=O)c3cccc(Cl)c3)C2)nn1C` (stereo not drawn): 56.5%. As for `CCc1cc(N2CCS(=O)(=O)CC2)n2nc(C)c(C)c2n1`, the INHIBITION is -16.5%. As for `Cc1cccc(C(=O)N2CCC[C@]3(C[C@@H](OCC4CC4)CO3)C2)n1`, the INHIBITION is -156%. The same measure for `Fc1ccccc1CNc1ccnc(C2CCNCC2)c1`: 66.5%; for `Cc1cc(C(=O)NCC(F)(F)F)c2c(C3CCNCC3)noc2n1`: -42.4%; for `Cc1cc(C)c2nc(CN3CC[C@@H](O)C3)cc(O)c2c1`: -6.9%. The same measure for `CC(NCc1cccnc1)c1ccc(OCC(=O)NC2CC2)cc1` (stereo not drawn): -107%; for `CC(C)CNC(=O)CC1(Cn2cnnn2)CCCCC1`: -92.1%. Next, `CCc1nc(C2CCCN(C(=O)c3ccccc3F)C2)no1` (stereo not drawn): -49.5%; `Cc1ccc(-c2cc(CNc3ncnc4c3CCNCC4)no2)cc1`: 63.5%.

`COc1cc(F)ccc1-c1cc(CO)ccn1`: the INHIBITION was -92%.
